In the OligoGym collection:
Note: reference of the scale not given here.

The sequences below were run against ENTHD1 (assay: pooled miR-30 sensor sort-seq; sequence = guide strand). Conditions: shRNA.
Sequence TTGTGAACTATTCAGACTCATG has a sensor-assay potency score (higher = more potent) of -1.36. TTAAGTTCTTGGATCACTGTGC showed a sensor-assay potency score (higher = more potent) of 0.62. Work on TATTTGTAAAGATACCATCTGA yielded a sensor-assay potency score (higher = more potent) of -0.616. TATACTTCTTCTCTGAAGCAGA was tested, and the sensor-assay potency score (higher = more potent) was -0.435. For TAGAAGACAACTGTTGATGGGA, the sensor-assay potency score (higher = more potent) was 0.377. For TTTTATTATGTAACCTTCCAAA, the sensor-assay potency score (higher = more potent) was -1.23. In the case of TTATCATCCATCTGAATGCTGG, the sensor-assay potency score (higher = more potent) is reported as -0.718. With TTACAATCTCCTTCACTCGGTC the sensor-assay potency score (higher = more potent) was 0.0777. TAGTTTGAAAGATACTTGCTAA showed a sensor-assay potency score (higher = more potent) of -0.328.

The sequences below were run against ENTPD8 in the same assay as above. Conditions: shRNA.
For TAGTCGGAGCCGTAGAGGCGAA, the sensor-assay potency score (higher = more potent) was -1.54. TAGCCGCTGAGGTAGCACGGGT was tested, and the sensor-assay potency score (higher = more potent) was -0.869. TAGACGCTGTAGTCGGAGCCGT showed a sensor-assay potency score (higher = more potent) of -0.675. With TTCAACTGTGAGGTTCTGGGGG the sensor-assay potency score (higher = more potent) was 0.121. With TAGCTGTGAGTGTAGACGCTGT the sensor-assay potency score (higher = more potent) was 0.245. For TTGACCAGCGTCCCCAAGCCGT, the sensor-assay potency score (higher = more potent) was -1.42. TTGCCTGTCCCTTCAACTGTGA gave a sensor-assay potency score (higher = more potent) of -0.84. Sequence TCAGCATCTGGTCCCGTCCAAA has a sensor-assay potency score (higher = more potent) of -1.74. Sequence TCAACTGTGAGGTTCTGGGGGA has a sensor-assay potency score (higher = more potent) of 0.228. TCAAACACGATCCCAAACTTGA was tested, and the sensor-assay potency score (higher = more potent) was -0.982. TAGTTGACAGTGATCCAACCAA gave a sensor-assay potency score (higher = more potent) of 0.0426.

The sequences below were run against EPAS1 in the same assay as above. Conditions: shRNA.
TTTGGCAACAACAATAACGAGG gave a sensor-assay potency score (higher = more potent) of -0.434. Work on TAGAACACCTCCGTCTCCTTGC yielded a sensor-assay potency score (higher = more potent) of 0.306. TTGAGGTTGACAGTACGGCCTC showed a sensor-assay potency score (higher = more potent) of -0.329. TTTGTCATGGCACTGAAGCAGT showed a sensor-assay potency score (higher = more potent) of -0.635. For TACAAGTTGTCCATCTGCTGGT, the sensor-assay potency score (higher = more potent) was 0.354. Work on TTCACCTCACAGTCATATCTGG yielded a sensor-assay potency score (higher = more potent) of -0.278. TAGTTGACACACATGATGCACT gave a sensor-assay potency score (higher = more potent) of -0.913. Work on TTTCAGGTACAAGTTGTCCATC yielded a sensor-assay potency score (higher = more potent) of -1.4. TTAGAAGTCATTGAAGGTGGGG was tested, and the sensor-assay potency score (higher = more potent) was 0.712. For TAGTATGGACAGTTGTGTGTGA, the sensor-assay potency score (higher = more potent) was -0.0372. For TCTGTGGACATGTCTTTGCTTT, the sensor-assay potency score (higher = more potent) was -0.503. For TTGTGTGTTCGCAGGAAGCTGA, the sensor-assay potency score (higher = more potent) was -0.595. TTAGCTGGAAGTCTTCCCCGTC showed a sensor-assay potency score (higher = more potent) of -0.236. In the case of TTGTTGTAGACTTTCACCTGGC, the sensor-assay potency score (higher = more potent) is reported as 0.403. With TTGAACAGGGATTCAGTCTGGT the sensor-assay potency score (higher = more potent) was 0.262. With TTCATGTCCATGCTGTGGCGGC the sensor-assay potency score (higher = more potent) was -0.685. Sequence TTGGGTGAACTTATCATTGGGT has a sensor-assay potency score (higher = more potent) of 0.697. Sequence TTTAAGAACATTTCAGAACAGG has a sensor-assay potency score (higher = more potent) of -0.533. TTGCTCTTCATACTCCAGCTGT was tested, and the sensor-assay potency score (higher = more potent) was -0.454. TAGAAGTCATTGAAGGTGGGGA was tested, and the sensor-assay potency score (higher = more potent) was 0.421.
